In PubChem BioAssay (EPA / NIEHS):
Calls of active or inactive are those of the source. Rule for the calls: active = hit-call score of the fitted dose curve at least 0.9, where 1 is the maximum; inactive = score below 0.9.

Assays:
Settings in all cases: mRNA level, 48 h; actives raise or lower the signal
[1] = read-out: NAD(P)H dehydrogenase [quinone] 1 (NQO1), NQO1 (gene 1728); test: LTEA_HepaRG_NQO1: Life Technologies and Expression Analysis (LTEA) Assay for NAD(P)H dehydrogenase [quinone] 1 (NQO1) using HepaRG (AID 2283526)
Summary of the method: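 qRT-PCR read-out (Fluidigm TaqMan), normalized to three housekeeping genes, after 48 h chemical exposure of HepaRG cells. Concentrations: eight points, top 100 uM, half-log steps, 0.5% DMSO vehicle. Gain or loss of signal fitted relative to DMSO.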

[2] = read-out: Nuclear factor erythroid 2-related factor 2 (Homo sapiens) (UniProt Q16236); test: LTEA_HepaRG_NFE2L2: Life Technologies and Expression Analysis (LTEA) Assay for Nuclear factor erythroid 2-related factor 2 (NFE2L2) Transcription Factor using HepaRG (AID 2283527)
Summary of the method: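 NFE2L2 transcript level was read by qRT-PCR (housekeeping ACTB/GAPDH/POLR2A normalisation) after 48 h chemical treatment of HepaRG in serum-free induction medium. Duplicate 8-point half-log curves, top 100 uM, 0.5% DMSO vehicle; up- or down-regulation fitted against vehicle.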

[3] = read-out: succinate dehydrogenase complex iron sulfur subunit B (SDHB), SDHB (gene 6390); test: LTEA_HepaRG_SDHB: Life Technologies and Expression Analysis (LTEA) Assay for succinate dehydrogenase complex iron sulfur subunit B (SDHB) using HepaRG (AID 2283528)
Summary of the method: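 SDHB transcript level read by TaqMan qRT-PCR, housekeeping-normalised (ACTB, GAPDH, POLR2A), after 48 h chemical treatment of plated HepaRG cells; eight concentrations top 100 uM, half-log steps, 0.5% DMSO, duplicates; fitted both directions against DMSO.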

[4] = read-out: Signal transducer and activator of transcription 3 (Homo sapiens) (UniProt P40763); test: LTEA_HepaRG_STAT3: Life Technologies and Expression Analysis (LTEA) Assay for Signal transducer and activator of transcription (STAT3) using HepaRG (AID 2283529)
Summary of the method: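 STAT3 transcript quantified by qRT-PCR against three housekeeping genes (ACTB, GAPDH, POLR2A), fitted both directions relative to DMSO. HepaRG cultures exposed 48 h to eight half-log concentrations, top 100 uM, 0.5% DMSO, serum-free induction medium.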

[5] = read-out: solute carrier (SLCO1B1), SLCO1B1 (gene 10599); test: LTEA_HepaRG_SLCO1B1: Life Technologies and Expression Analysis (LTEA) Assay for solute carrier (SLCO1B1) using HepaRG (AID 2283530)
Summary of the method: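 HepaRG, serum-free induction medium, 48 h dosing, 8-pt half-log from 100 uM, 0.5% DMSO vehicle, duplicates. Readout: SLCO1B1 mRNA, qRT-PCR, ACTB/GAPDH/POLR2A normalization; up or down fit vs DMSO.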

[6] = read-out: sulfotransferase 2A1 (SULT2A1), SULT2A1 (gene 6822); test: LTEA_HepaRG_SULT2A1: Life Technologies and Expression Analysis (LTEA) Assay for sulfotransferase 2A1 (SULT2A1) using HepaRG (AID 2283531)
Summary of the method: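 Transcript levels of SULT2A1, quantified by qRT-PCR and normalized to three housekeeping genes, serve as the readout. Human HepaRG cultures receive test chemicals for 48 h at up to 100 uM in half-log steps, with 0.5% DMSO vehicle.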

[7] = read-out: Transforming Growth Factor (TGFA), TGFA (gene 7039); test: LTEA_HepaRG_TGFA: Life Technologies and Expression Analysis (LTEA) Assay for Transforming Growth Factor (TGFA) using HepaRG (AID 2283532)
Summary of the method: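 TGFA transcript quantified by qRT-PCR (Fluidigm arrays) against three housekeeping genes, after 48 hours chemical treatment of HepaRG cells. Top concentration 100 uM with half-log dilutions, 8 points, duplicates, 0.5% DMSO.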

[8] = read-out: Transforming Growth Factor (TGFB1), TGFB1 (gene 7040); test: LTEA_HepaRG_TGFB1: Life Technologies and Expression Analysis (LTEA) Assay for Transforming Growth Factor (TGFB1) Transporter using HepaRG (AID 2283533)
Summary of the method: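 HepaRG, 48 h post-plating, switched to serum-free induction medium; chemicals 100 uM top, half-log, 8 pts, 0.5% DMSO, dup; 48 h exposure; RNA → Fluidigm TaqMan qRT-PCR; norm ACTB/GAPDH/POLR2A; bidirectional fit vs DMSO.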

[9] = read-out: TIMP1, TIMP1 (gene 7076); test: LTEA_HepaRG_TIMP1: Life Technologies and Expression Analysis (LTEA) Assay for TIMP1 using HepaRG (AID 2283534)
Summary of the method: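 Readout is TIMP1 mRNA level measured by qRT-PCR and normalized to three housekeeping genes. Human HepaRG cells were treated for 48 h in duplicate at eight concentrations up to 100 uM (0.5% DMSO); gain or loss fitted against DMSO.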

[10] = read-out: Tumor necrosis factor receptor 1 (TNFRSF1A), TNFRSF1A (gene 7132); test: LTEA_HepaRG_TNFRSF1A: Life Technologies and Expression Analysis (LTEA) Assay for Tumor necrosis factor receptor 1 (TNFRSF1A) using HepaRG (AID 2283535)
Summary of the method: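 Read-out is TNFRSF1A transcript level by TaqMan qRT-PCR, normalized to three housekeeping genes, scored as gain or loss of signal versus 0.5% DMSO. Human HepaRG cells received test chemicals for 48 h at up to 100 uM (half-log series).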

Measured: AC50

Sequence of Nuclear factor erythroid 2-related factor 2 (Homo sapiens) (Q16236 whole entry, looked up): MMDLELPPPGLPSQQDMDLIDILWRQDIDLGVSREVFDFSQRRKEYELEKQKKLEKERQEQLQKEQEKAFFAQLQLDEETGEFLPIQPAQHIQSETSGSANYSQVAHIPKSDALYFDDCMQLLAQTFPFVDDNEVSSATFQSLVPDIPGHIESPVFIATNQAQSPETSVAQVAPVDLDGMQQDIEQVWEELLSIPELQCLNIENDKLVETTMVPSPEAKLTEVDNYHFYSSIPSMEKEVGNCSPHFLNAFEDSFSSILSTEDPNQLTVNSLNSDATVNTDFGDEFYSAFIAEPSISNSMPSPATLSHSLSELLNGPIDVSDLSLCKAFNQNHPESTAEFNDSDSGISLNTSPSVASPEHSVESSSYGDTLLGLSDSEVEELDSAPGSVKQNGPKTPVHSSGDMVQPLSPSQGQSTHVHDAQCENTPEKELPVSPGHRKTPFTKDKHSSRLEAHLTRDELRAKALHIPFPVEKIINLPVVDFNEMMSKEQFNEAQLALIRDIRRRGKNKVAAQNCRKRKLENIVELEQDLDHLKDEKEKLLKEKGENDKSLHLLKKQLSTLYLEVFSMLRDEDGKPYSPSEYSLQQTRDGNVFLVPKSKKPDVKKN
Sequence of Signal transducer and activator of transcription 3 (Homo sapiens) (P40763 whole entry, looked up): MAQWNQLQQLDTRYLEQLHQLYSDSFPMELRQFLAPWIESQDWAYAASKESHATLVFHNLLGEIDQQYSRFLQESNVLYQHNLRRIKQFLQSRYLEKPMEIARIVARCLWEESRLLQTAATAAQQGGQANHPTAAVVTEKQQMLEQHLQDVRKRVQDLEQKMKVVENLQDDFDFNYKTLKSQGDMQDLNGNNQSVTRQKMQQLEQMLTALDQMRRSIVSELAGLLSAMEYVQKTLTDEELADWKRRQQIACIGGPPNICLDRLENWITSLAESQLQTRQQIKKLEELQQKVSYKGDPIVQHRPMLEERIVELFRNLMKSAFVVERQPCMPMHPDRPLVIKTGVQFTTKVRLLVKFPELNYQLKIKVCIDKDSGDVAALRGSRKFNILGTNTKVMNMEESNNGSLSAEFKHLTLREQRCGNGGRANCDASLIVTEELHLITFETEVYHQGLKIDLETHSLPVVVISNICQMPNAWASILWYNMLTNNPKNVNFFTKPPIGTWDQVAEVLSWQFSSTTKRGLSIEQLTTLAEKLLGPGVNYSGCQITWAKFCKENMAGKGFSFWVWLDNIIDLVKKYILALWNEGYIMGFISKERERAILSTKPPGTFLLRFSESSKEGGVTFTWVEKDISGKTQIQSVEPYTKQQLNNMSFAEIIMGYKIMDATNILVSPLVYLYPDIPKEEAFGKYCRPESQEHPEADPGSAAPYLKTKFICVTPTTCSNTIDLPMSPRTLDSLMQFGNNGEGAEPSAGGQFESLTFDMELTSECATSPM

O=C(O)Cn1c(=O)n(Cc2ccc(Br)cc2F)c(=O)c2ccc(Cl)cc21
inactive: all assays above

CC(C)(O)c1ccc(CNC(=O)c2cccnc2Oc2ccc3nonc3c2)cc1
inactive: all assays above

O=C(O)Cc1cc(I)c(Oc2ccc(O)c(I)c2)c(I)c1
active: [2] 85.6 µM | [5] 82.7 µM | [6] 79.5 µM | [7] 85.3 µM | [8] 79.5 µM
inactive: [3] | [4] | [9] | [10]

CC(C)(C)c1cc(/C=C2\SC(N)=NC2=O)cc(C(C)(C)C)c1O
active: [2] 22.7 µM | [5] 24.9 µM | [6] 93.6 µM | [7] 22.6 µM | [8] 4.43 µM | [9] 33.8 µM | [10] 15.8 µM
inactive: [3] | [4]

Cc1cc2c(cc1C(F)(F)F)N(C(=O)Nc1ccc(Oc3cccnc3C)nc1)CC2
active: [9] 83 µM | [10] 73.6 µM
not listed: [1]
inactive: all other assays above

O=c1ccc2ccccc2o1
not listed: [1]
inactive: all other assays above

O=c1c(-c2ccc(O)cc2)coc2cc(O)cc(O)c12
not listed: [1]
inactive: all other assays above

CC[C@H](NC(=O)c1cc(F)ccc1NS(=O)(=O)c1cccc2cccnc12)c1ccccc1
active: [5] 77.6 µM | [6] 84.8 µM
not listed: [1]
inactive: all other assays above

CCCCCCCC[Si](OCC)(OCC)OCC
not listed: [1]
inactive: all other assays above

NC(=O)c1nc(-c2cccc(-c3cc(F)ccc3OCC(F)(F)C(F)(F)F)c2)n[nH]1
active: [7] 91.2 µM | [9] 83.2 µM
not listed: [1]
inactive: all other assays above

CCN(Cc1cccnc1)C(=O)c1cccc(Cl)c1[C@]1(C)C(=O)N(Cc2ccc(OC)cc2OC)c2ccc(Cl)cc21
inactive: [3] | [4] | [9] | [10]
active: [2] 16 µM | [5] 22.2 µM | [6] 25.3 µM | [7] 13.6 µM | [8] 14.5 µM

O=C1c2ccccc2C(=O)N1CCc1noc(-c2ccc(CN3CCCCCC3)s2)n1
not listed: [1]
inactive: all other assays above

CN1C(=O)N(c2ccccc2Br)Cc2cnc(Nc3ccc4c(c3)OCC(CO)O4)nc21 (configuration not stated)
inactive: [2] | [7]
active: [3] 12.2 µM | [4] 50 µM | [5] 80.9 µM | [6] 81.1 µM | [8] 24.2 µM | [9] 11.9 µM | [10] 83.7 µM

O=C(O)c1ccccc1-n1cc(C(=O)O)c(=O)c2cc(Nc3c(F)cc(F)cc3Cl)c(Cl)cc21
active: [10] 0.0319 µM
not listed: [1]
inactive: all other assays above

CCCCCCCCOC(=O)c1cc(O)c(O)c(O)c1
not listed: [1]
inactive: all other assays above

O=C=NCCCCCCN=C=O
not listed: [1]
inactive: all other assays above

CCCC(=O)OCCC(C)C
not listed: [1]
inactive: all other assays above

CCCCOC(=O)CC(CC(=O)OCCCC)(OC(C)=O)C(=O)OCCCC
not listed: [1]
inactive: all other assays above

CN(C)c1ccc(C(=C2C=CC(=[N+](C)C)C=C2)c2ccc(N(C)C)cc2)cc1
inactive: [7]
active: [2] 12.7 µM | [3] 11.1 µM | [4] 39.3 µM | [5] 4.64 µM | [6] 3.54 µM | [8] 68.7 µM | [9] 74.2 µM | [10] 8.56 µM

CCN(Cc1cccc(S(=O)(=O)O)c1)c1ccc(C(=C2C=CC(=[N+](CC)Cc3cccc(S(=O)(=O)O)c3)C=C2)c2ccccc2S(=O)(=O)[O-])cc1
not listed: [1]
inactive: all other assays above

CCCCCCCCCCCCO
not listed: [1]
inactive: all other assays above

CC1=CC(=O)/C(=C(/C)O)C(=O)O1
not listed: [1]
inactive: all other assays above

CCO[Si](CCCNC(N)=O)(OCC)OCC
not listed: [1]
inactive: all other assays above

CC[C@@H]1C[C@H](N(Cc2cc(C(F)(F)F)cc(C(F)(F)F)c2)C(C)=O)c2cc(C(F)(F)F)ccc2N1C(=O)OC(C)C
not listed: [1]
inactive: all other assays above

Cc1cccc2ccccc12
not listed: [1]
inactive: all other assays above

Cc1cc(F)ccc1-c1cc(N2CC[C@@H](O)[C@H]2CO)ncc1N(C)C(=O)C(C)(C)c1cc(C(F)(F)F)cc(C(F)(F)F)c1
inactive: [4] | [9] | [10]
active: [2] 11.5 µM | [3] 75.1 µM | [5] 12.9 µM | [6] 24.7 µM | [7] 23.6 µM | [8] 19.3 µM

Cc1oc2c(NC(=O)c3c(Cl)cccc3Cl)cccc2c1C(C)(C)O
active: [2] 79 µM | [5] 54 µM | [6] 68.1 µM | [8] 50 µM
not listed: [1]
inactive: all other assays above

CC(O)CC(C)(C)O (configuration not stated)
not listed: [1]
inactive: all other assays above

CCN(CC)C(=O)c1cc(S(=O)(=O)Cc2ccccc2)c(N2CCC(c3ccccc3)CC2)cc1N(CC)CCN(C)C
active: [2] 29.1 µM | [5] 33.3 µM | [6] 32.6 µM | [7] 27.9 µM | [10] 30.1 µM
inactive: [3] | [4] | [8] | [9]

CN1C(=O)CC[C@H]1c1cccnc1
not listed: [1]
inactive: all other assays above

CN(C)C(=O)C1(N2CCCCC2)CCN(CC[C@@]2(c3ccc(Cl)c(Cl)c3)CN(C(=O)c3ccccc3)CCO2)CC1
active: [2] 47.2 µM | [3] 22.5 µM | [4] 47.2 µM | [5] 23.1 µM | [6] 23.3 µM | [8] 47.2 µM | [9] 17.4 µM | [10] 27.5 µM
inactive: [7]

O=C(Nc1ccc(Cl)cc1)Nc1ccc(Cl)c(Cl)c1
inactive: [2]
active: [3] 13.2 µM | [4] 14.2 µM | [5] 18.7 µM | [6] 22.7 µM | [7] 25.5 µM | [8] 24.4 µM | [9] 16 µM | [10] 13.1 µM

c1ccc2ccccc2c1
not listed: [1]
inactive: all other assays above

c1ccc2n[nH]nc2c1
not listed: [1]
inactive: all other assays above

CCCCCc1ccc(N)cc1
not listed: [1]
inactive: all other assays above

Oc1ccccc1
not listed: [1]
inactive: all other assays above

Cc1cn([C@H]2C[C@H](N=[N+]=[N-])[C@@H](CO)O2)c(=O)[nH]c1=O
not listed: [1]
inactive: all other assays above

COCC(C)OCC(C)OCC(C)O (configuration not stated)
not listed: [1]
inactive: all other assays above

CCCCCCCCOc1ccc(C(=O)c2ccccc2)c(O)c1
not listed: [1]
inactive: all other assays above

CCCCCCCCN(C)CCCCCCCC
not listed: [1]
inactive: all other assays above
